Rows were chosen to be rich in hits. Some 12% of all compounds tested hit in one or more screens of this group.
Pf growth 96h: Primary qHTS for delayed death inhibitors of the malarial parasite plastid, 96 hour incubation; P. falciparum luciferase reporter growth, 96 h; Potency, µM (series often up to 28.7 µM), inactives show at the top dose activity change, negative = inhibition, actives largely listed as inhibitors; 6.9% of 320,000 active; also: % is scaled to controls: 0 for no effect and ±100 for the full control effect
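Two-generation exposure (96 h) targets delayed-death phenotype. Reporter parasites carrying integrated firefly luciferase, in red cells at 2% hematocrit and 0.05% parasitemia final, kept at 37 C, 5% CO2; luminescence loss indicates inhibition.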
Pf growth 48h: Primary qHTS for delayed death inhibitors of the malarial parasite plastid, 48 hour incubation. AID 504832, 2011. P. falciparum luciferase growth in erythrocytes, 48 h. Potency, µM (titrated, usually from 28.7 µM), for the others: at the top dose activity change, negative = inhibition, usual class: inhibitors. 5.9% of 310,000 active; also: % is scaled to controls: 0 for no effect and ±100 for the full control effect
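Luciferase-expressing parasites in RBCs, 2% Hct / 0.1% parasitemia final; RPMI 1640 + 0.5% Albumax; 37 C, 5% CO2, one generation; luminescence read-out, lower signal = inhibition.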
Sm TGR inh: qHTS Assay for the Inhibitors of Schistosoma Mansoni Peroxiredoxins | Schistosoma mansoni thioredoxin glutathione reductase (TGR), Q962Y6 | purified TGR, DTNB reduction, TNB absorbance 405 nm | Potency, µM (highest dose often 114 µM), for inactives: at the highest dose activity change, negative = inhibition, most hits filed as inhibitors | 3% of 360,000 active | AID 485364, 2010; also: % is scaled to controls: 0 for no effect and ±100 for the full control effect; nearly all actives have a fitted effect of over 60% in size
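Kinetic colorimetric format: TGR-catalysed, NADPH-driven DTNB reduction monitored via TNB absorbance. Enzyme dispensed at 20 nM; compound exposure 15 min at room temperature before reaction start.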
SARS PLP yeast: qHTS of Yeast-based Assay for SARS-CoV PLP; S. cerevisiae expressing SARS-CoV PLpro, growth rescue; Potency, µM (top dose mostly 32.9 µM), for the others: at the highest dose activity, positive = growth rescue, most hits filed as activators; 0.19% of 330,000 active; calls by dose curve; also: 0% is about no effect; nearly all actives have a fitted effect of over 55% in size
* hit, by the source's call; ? = inconclusive; / = not tested or not shown; [ ] = remark or other dose. Unless noted, calls follow the shape of the dose curve; as a rule, active = well fitted curve in the direction sought with a large enough effect; inconclusive = small, poorly fitted or top-dose-only effect, or another doubt; inactive = no such curve, though single readings can be large; an effect the other way counts as inactive or inconclusive. Potency is read from the fitted curve at half-maximal effect.

SMILES	Pf growth 96h	Pf growth 48h	Sm TGR inh	SARS PLP yeast
CC(=O)c1cccc(OCc2cc(C(=O)NCCC3=CCCCC3)no2)c1	-2%	17%	3%	-2%
Clc1cccc(CNc2nc(-c3cccnc3)nc3ccccc23)c1	?	?	8%	-60%
O=C(c1cc(-c2cccc(O)c2)on1)N1CCN(C(c2ccccc2)c2ccccc2)CC1	?	1.9µM*	-13%	-13%
CCn1c(O)c(/C=N/N=C2CCCCC2)c2cc(C3=NNC(=O)CC3)ccc21	?	-18%	40µM*	0%
Cc1ccc(SCc2cc(=O)[nH]c(Nc3nc(C)c4ccc(C)cc4n3)n2)cc1	?	48%	-6%	10%
Cc1ccc(NC(=O)CSCC(=O)N(C)Cc2ccc(Cl)c(Cl)c2)cc1	?	?	-3%	-8%
O=C(C1CCN(S(=O)(=O)c2cccnc2)CC1)N1CCN(C2CCCC2)CC1	10µM*	0%	-25%	8%
COc1cc(-c2nnc(SCC3(c4ccccc4)OCCO3)o2)cc(OC)c1OC	5.2µM*	13µM*	2%	1%
CCOC(=O)C1=C(C)OC(N)=C(C(=O)OCC)[C@@]12C(=O)N(CC(N)=O)c1ccccc12	32%	0%	15%	-1%
Nc1nnc(-c2cn(-c3ccccc3)nc2-c2ccccc2)o1	-16%	?	-1%	1%
CN(C(=O)COC(=O)c1ccc2c(c1)OCO2)C1CCCCC1	/	/	/	-15%
COc1ccc(CC(=O)Nc2ccc(OC)nc2)cc1	-2%	15%	4%	1%
O=C1c2ccccc2C(Nc2ccccc2)N1c1ccc(Cl)cn1 (stereo unspecified)	?	/	-3%	6%
C=CC[N+]1(CC#Cc2ccccc2)CCCC1	20%	?	/	0%
CCN1CCN(CC(=O)N2N=C(c3cccs3)CC2c2ccc(OC)c(OC)c2)C(=O)C1=O (stereo unspecified)	?	?	-1%	4%
O=C(Nc1nnc(-c2ccco2)o1)c1ccc(Cl)s1	?	3%	0%	-10%
Cc1nc2nc(SCc3ccccc3)[nH]n2c(=O)c1CCC(C)C	5%	44%	17%	1%
O=[N+]([O-])c1ccc(C[n+]2c(-c3ccccc3)cc(-c3ccccc3)cc2-c2ccccc2)cc1	0.93µM*	1.2µM*	-4%	1%
Cc1nnc(NC(=O)c2ccc(F)c(S(=O)(=O)N3CCOCC3)c2)s1	/	/	/	0%
Cc1cccc2cc(C(c3nnnn3CC3CCCO3)N3CCCc4ccccc43)c(=O)[nH]c12 (stereo unspecified)	-19%	9.3µM*	-13%	0%
COc1cccc(NC(=O)Cn2c(=O)n(CCc3ccc(OC)c(OC)c3)c(=O)c3ccccc32)c1	/	/	4%	/
CS(=O)(=O)N(CC(=O)N1CCCCCC1)Cc1ccc(Cl)cc1	/	14%	0%	0%
CCOC(=O)c1[nH]c(C)c(C(=O)OCC)c1C	45%	/	5%	-7%
COc1ccc(/C=N/NC(=O)CNC(=O)c2ccc3c(c2)OCCO3)c(C(=O)O)c1OC	69%	36%	-13%	1%
COc1cc(OC)c(NC(=O)Nc2c(C)n(C)n(-c3ccccc3)c2=O)cc1Cl	/	/	4%	/
SMILES	Pf growth 96h	Pf growth 48h	Sm TGR inh	SARS PLP yeast
CC1CCCN(C2(O)C(=O)Nc3c(C(F)(F)F)cccc32)C1 (stereo unspecified)	-13%	4.1µM*	9%	0%
CC(C)(C)c1ccc(CSc2ccc(S(=O)(=O)N3CCOCC3)cn2)cc1	?	10µM*	-6%	-3%
CC1CCN(S(=O)(=O)c2cn(CC(=O)Nc3ccc(F)cc3)c(=O)c3ccccc23)CC1	/	/	3%	/
O=S(=O)(NCC(c1ccc2c(c1)OCO2)N1CCN(c2ccccc2)CC1)c1ccccc1 (stereo unspecified)	?	7.4µM*	6%	-2%
COC(=O)c1cc(NC(=O)c2nn(C)c3c2COc2ccccc2-3)cc(C(=O)OC)c1	/	/	2%	/
COc1ccc(/C=N/NC(=O)c2cc(-c3ccc4c(c3)OCO4)n[nH]2)cc1OC	12µM*	?	-6%	0%
Cc1ccc(C(=O)CSc2nc3ccccc3c(=O)[nH]2)cc1	15%	/	0%	-3%
CCOc1ccccc1N1CCN(C(=O)c2ccc(Cl)c(S(=O)(=O)N3CCCCC3)c2)CC1	5.2µM*	12µM*	-3%	0%
COCCOC(=O)C1=C(C)NC(=O)NC1c1ccc(-c2ccc(F)cc2)o1 (stereo unspecified)	?	-14%	10µM*	2%
O=C1c2cccc(OCC(=O)N3CCCc4ccccc43)c2CCN1Cc1ccc(F)cc1	10µM*	?	-2%	-11%
CCOc1ccccc1N1CCN(C(=O)c2cc(S(=O)(=O)N(C)C)ccc2N2CCCC2)CC1	?	10µM*	-21%	-3%
COc1ccccc1C(=O)N/C(=C/c1ccco1)C(=O)Nc1cccc(C(=O)O)c1	374%	14%	50µM*	-2%
CCc1ccc(C(=O)CSc2n[nH]c(-c3ccncc3)n2)cc1	5.2µM*	/	-3%	-21%
CCc1c(-c2ccccc2)nc2ccccc2c1C(=O)NC(C)c1ccccc1 (stereo unspecified)	/	/	2%	/
CCc1cccc(C)c1NC(=S)NCC1CCN(c2ccc(OC)cc2)C1 (stereo unspecified)	-4%	3.3µM*	-7%	-2%
COc1ccccc1N1CCN(S(=O)(=O)c2ccc3nc(-c4ccccc4)[nH]c3c2)CC1	2.9µM*	-25%	0%	28%
Cn1cc(C=C2C(=O)NC(=O)NC2=O)c2ccccc21	1%	12%	?	3%
Cc1nc(SCc2ccc(F)cc2)c2oc3ccccc3c2n1	-13%	-5%	0%	0%
Cc1ccc(-c2cc(-c3ccccc3)cc(-c3ccccc3)[n+]2-c2ccccc2)cc1	0.33µM*	0.37µM*	-1%	-10%
c1cnc2c(OCc3nc4ccccc4[nH]3)cccc2c1	8.3µM*	53%	-5%	-19%
O=S(=O)(c1ccc(NC(=S)N/N=C/c2ccc(N3CCOCC3)cc2)cc1)N1CCOCC1	5.9µM*	-22%	-2%	0%
Cc1ccc(NC(=O)Nc2nnc(SCC(=O)N3CCC(C)CC3)s2)cc1	/	/	15%	/
COc1cc(OC)c(OC)cc1CNCCSc1nnnn1-c1ccccc1	/	/	-18%	/
CNC(=S)N/N=C/c1c(C)cccc1Cl	13µM*	8%	0%	2%
Cc1ccc(-n2nnnc2SC(C(=O)c2c[nH]c3ccccc23)c2ccccc2)cc1 (stereo unspecified)	1.5µM*	?	-1%	-23%
SMILES	Pf growth 96h	Pf growth 48h	Sm TGR inh	SARS PLP yeast
Cc1ccc(-c2nnc(NC(=O)c3ccc([N+](=O)[O-])o3)o2)c(C)c1	13%	-4%	?	5%
Cc1nc(SC2CC(=O)N(c3ccccc3)C2=O)n[nH]1 (stereo unspecified)	?	16%	/	-5%
Nc1nnc(-c2cn(-c3ccccc3)nc2-c2ccc(Cl)cc2)o1	4.7µM*	3.7µM*	9%	1%
CCCc1nc(SC2CCCC2)c2c(=O)n(C)c(=O)n(C)c2n1	?	?	4%	2%
CC(C)(C)c1nc(SCC(=O)Nc2nc3c(s2)CCCC3)c2ccccc2n1	?	1.2µM*	15%	-4%
CCN1C(=O)[C@H]2[C@@H](c3ccc(-c4ccc(F)cc4)c(OC)c3)N3CCC[C@@]3(C(=O)OC)[C@H]2C1=O	7.4µM*	7.4µM*	?	-1%
